PubChem BioAssay

Columns and labels:
[1] = test system: Botulinum neurotoxin type F light chain protease (Clostridium botulinum); test: Botulinum neurotoxin type F light chain protease inhibition, multiplex microsphere flow cytometry, validation set (AID 588459); settings: multiplex microsphere protease substrate cleavage assay, at 10 µM, hits give high values
[2] = target: Botulinum neurotoxin type A (Clostridium botulinum) (UniProt P0DPI0); test: BoNT/A light chain protease inhibitors, biochemical, multiplex microsphere flow cytometry, validation set (AID 588460); settings: at 10 µM, hits give high values
[3] = target: Lethal factor (Bacillus anthracis) (UniProt P15917); test: Lethal factor protease inhibitors, Bacillus anthracis, multiplex microsphere cleavage assay, validation set (AID 588461); settings: flow cytometry, at 10 µM, hits give high values

Measured: inhibition

CC1(C)C2CCC1(C(=O)O)c1nc3ccccc3nc12 (stereo unspecified)
inactive: [1] -0.2% | [2] -0.9% | [3] -0.2%

CCC1CCc2c(sc(NC(=O)c3cccnc3)c2C(N)=O)C1 (stereo unspecified)
inactive: [1] -4.8% | [2] -2.3% | [3] -6.2%

O=S(=O)(CCc1nc2ccccc2[nH]1)c1ccc(Cl)cc1
inactive: [1] 3% | [2] -0.3% | [3] 3.5%

CCOC(=O)c1ccc(NC(=S)NCCc2ccccc2F)cc1
inactive: [1] 4.9% | [2] 2.4% | [3] -2.3%

Cn1c(=O)c2c(ncn2CCO)n(C)c1=O
inactive: [1] 1.2% | [2] -1.8% | [3] 1.7%

COC(=O)C1=NN(C(=O)c2cccc(Br)c2)C(O)(c2ccc(Cl)cc2)C1 (stereo unspecified)
inactive: [1] 3.1% | [2] -0.5% | [3] 1.2%

CC1CC(OC(=O)C(O)c2ccccc2)CC(C)(C)N1C (stereo unspecified)
inactive: [1] -2.4% | [2] -1.7% | [3] -6.1%

O=C(/C=C/c1ccccc1)/C=C/c1ccccc1
inactive: [1] 0.8% | [2] 0.3% | [3] 1.5%

O=Cc1ccc(O)c(O)c1
inactive: [1] -2% | [2] -1.1% | [3] -1%

CCCN1C[C@H](CSC)C[C@@H]2c3cccc4[nH]cc(c34)C[C@H]21
inactive: [1] -8.5% | [2] -1.6% | [3] -33.7%

COc1ccc(CCN=C(N)C(C)c2ccccc2)cc1OC (stereo unspecified)
inactive: [1] -0.2% | [2] 0% | [3] 6.6%

CC1=CC(C)(C)N2C(=O)C3(NCCc4c3[nH]c3ccccc43)c3cc(C)cc1c32 (stereo unspecified)
inactive: [1] -0.9% | [2] -2.5% | [3] 0.2%

CC(=O)Oc1ccc(C2OC(=O)c3ccccc3N2C(C)=O)cc1 (stereo unspecified)
inactive: [1] 2% | [2] 0.3% | [3] 3.3%

Cc1cc(C(=O)Nc2ccccc2C(=O)N2CCCCC2)ccc1[N+](=O)[O-]
inactive: [1] 2.8% | [2] 2.4% | [3] -0.1%

Cc1oc2c(CN3CCCC3)c(O)ccc2c(=O)c1-c1ccc(Cl)cc1
inactive: [1] -1.2% | [2] -0.3% | [3] -0.5%

O=C(O)CCCCCCCC(=O)O
inactive: [1] 1.1% | [2] -0.8% | [3] -1.4%

CN(C)CCOc1ccc(Cl)cc1C(C)(C)C
inactive: [1] -7.7% | [2] -2.2% | [3] -7.1%

CC(=O)OC[C@H]1O[C@@H](n2ncc(=O)[nH]c2=O)[C@H](OC(C)=O)[C@@H]1OC(C)=O
inactive: [1] -0.5% | [2] -0.3% | [3] 3.7%

COc1ccc(CCNC(=S)NC(=O)/C=C/c2ccc(C)cc2)cc1OC
inactive: [1] 0.1% | [2] -1.3% | [3] -7.3%

Cn1cc(CN2CCN(CCO)CC2)c(-c2ccc(Oc3ccccc3)cc2)n1
inactive: [1] 2.6% | [2] 0.5% | [3] -1.5%

Cc1ccc2[nH]c3c(c2c1)CN(C)CC3
inactive: [1] -2.8% | [2] -0.7% | [3] -15%

Cc1cc(/C=N/O)c(C)n1-c1ccc(Br)cc1
inactive: [1] 1.9% | [2] 1.1% | [3] 0.9%

O=C(NCCN1CCOCC1)c1ccc(Cl)cc1
inactive: [1] 2.4% | [2] 1.2% | [3] -2%

COc1ccc(-c2coc3cc(O)cc(O)c3c2=O)cc1
inactive: [1] 0.3% | [2] -0.7% | [3] 0.1%

Cc1ccc(C2CC(=O)C(C=NCCN3CCN(CC(=O)Nc4cc(C)cc(C)c4)CC3)=C(O)C2)cc1 (stereo unspecified)
inactive: [1] 2% | [2] 0.6% | [3] 0.4%

O=c1[nH]cc(F)c(=O)[nH]1
inactive: [1] 0.6% | [2] -1.2% | [3] -1.9%

Cn1c(Oc2ccc3c(c2)OCO3)nc2c1c(=O)n(Cc1ccccc1)c(=O)n2C
inactive: [1] 1.4% | [2] -0.3% | [3] -0.5%

O=C(NC(=S)Nc1ccc(N2CCN(C(=O)c3ccccc3)CC2)cc1)c1cccs1
inactive: [1] -8.9% | [2] -3.2% | [3] -10.5%

CCN(CC)CCOC(=O)C1(C2CCCCC2)CCCCC1
inactive: [1] 1.9% | [2] 1% | [3] -2.4%

CCc1cc(=O)oc2cc(C)c(CN3CCCC(C)C3)c(O)c12 (stereo unspecified)
inactive: [1] 3.9% | [2] -0.1% | [3] -3.1%

CN(C)C(=O)Oc1ccc[n+](C)c1
inactive: [1] -1.5% | [2] -0.6% | [3] -0.5%

O=C(O)CCSCCC(=O)O
inactive: [1] 1.3% | [2] -1.1% | [3] -7.4%

O=C(NCc1ccc(N2CCCC2=O)cc1)c1ccc(F)cc1
inactive: [1] 5.2% | [2] -0.6% | [3] -3.8%

COc1cc2cc(C)nc(Cc3cccc4ccccc34)c2cc1OC
inactive: [1] 5.3% | [2] 1.3% | [3] 3.2%

CCc1cc(=O)oc2cc(OCC=C(C)C)ccc12
inactive: [1] 2% | [2] 0.5% | [3] 0.2%

CC(C)C12CN3CC(C(C)C)(CN(C1)C3c1ccccc1)C2O (stereo unspecified)
inactive: [1] 1.7% | [2] 1.2% | [3] 7%

COc1cc2cc(C(=O)O)n(C)c2c(OC)c1OC
inactive: [1] 1.3% | [2] -0.4% | [3] 1.2%

Cc1ccnc2c1NC(=O)c1cccnc1N2C1CC1
inactive: [1] 0.7% | [2] -0.1% | [3] -4.5%

C#CCN(C)CCCOc1ccc(Cl)cc1Cl
inactive: [1] 1.1% | [2] -1.4% | [3] -10.6%

CC(=O)CSc1ncnc2c1cnn2-c1ccccc1
inactive: [1] 2.3% | [2] 0.8% | [3] -1.6%

Cc1onc(-c2c(Cl)cccc2Cl)c1C(=O)NC1C(=O)N2C1SC(C)(C)C2C(=O)O (stereo unspecified)
inactive: [1] 1.2% | [2] 0.2% | [3] 2.3%

CC(C)=CC/C=C1\CCC(C(=O)O)C(C(=O)O)C1 (stereo unspecified)
inactive: [1] -1.1% | [2] -1.6% | [3] -3.4%

COc1ccc(CCN2CNc3c(c(=O)n(C)c(=O)n3C)C2)cc1OC
inactive: [1] 22.1% | [2] 8% | [3] 4.8%

COc1cc2ccc(=O)oc2c(O)c1OCC=C(C)C
inactive: [1] -4.9% | [2] 1.4% | [3] 1.2%

COc1cc(OC)c(C2C(C#N)=C(N)OC3=C2C(=O)CC(C)(C)C3)cc1OC (stereo unspecified)
inactive: [1] -2.6% | [2] 0.8% | [3] 4.6%

COc1cccc(NC(=O)C2CC(=O)OC23CCOC(C)(C)C3)c1 (stereo unspecified)
inactive: [1] -5.5% | [2] -1.3% | [3] -8.2%

CC(=O)NCCCCCCNC(C)=O
inactive: [1] 5.8% | [2] 2.3% | [3] 10.8%

CCCCCC#CCC#CCC#CCC#CCCCC(=O)O
inactive: [1] 5.7% | [2] -0.6% | [3] -1.6%

O=C1C(=O)c2ccccc2C(O)=C1c1ccccc1F
inactive: [1] 4.6% | [2] 0.5% | [3] -1.5%

CCOC(=O)c1ccc2[nH]c(C)c(CCC(C)=O)c(=O)c2c1
inactive: [1] -0.7% | [2] 0.3% | [3] 6%

CO[C@@H]1O[C@@H]2COC(c3ccccc3)O[C@@H]2[C@@H](OC)[C@@H]1O (stereo partly specified)
inactive: [1] 1.6% | [2] -0.6% | [3] 2.5%

Cn1c(=O)c2c(ncn2CC(O)CO)n(C)c1=O (stereo unspecified)
inactive: [1] 2.3% | [2] 1% | [3] 2%

O=C(c1cc2cc(Br)ccc2o1)N1CCCC1
inactive: [1] -9.1% | [2] -4.2% | [3] -3.2%

O=C(NCCNc1ccc(Cl)cc1[N+](=O)[O-])c1cccnc1
inactive: [1] 0.4% | [2] -1.2% | [3] 2%

CC1(CC(=O)Nc2ccccc2)NC(=S)N(c2ccccc2)N1 (stereo unspecified)
inactive: [1] 3% | [2] 0% | [3] 5.1%

CN1CC2CCCC3(C1)C(=O)NC1(CCCCC1)N=C23 (stereo unspecified)
inactive: [1] 2.2% | [2] -0.6% | [3] -5.3%

CC(=O)C1=C(NC(=O)c2ccc(C(F)(F)F)cc2)C[C@@H]2[C@H]1C2(C)C
inactive: [1] 2% | [2] 1.5% | [3] -1%
